Measurements published in the supplement of paper PMC6555819.

Columns and labels:
Assay in all cases: PBM binding z-score (relative to random genomic background probes); higher = stronger binding; sequences stand for … in GC…GCGATTGACAGCGTAGAATGAAGG
[1] = system: FXR:RXRa (NR concentration 270 nM, RXRa partner concentration 90 nM)
In short: (§1)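 Binding buffer was PBS pH 7.4 with 2% milk, 0.02% Triton X-100, 1 mM DTT, 0.2 mg/mL BSA and 0.4 mg/ml salmon testes DNA. In it, ligand-free nuclear receptor dimers were incubated 1 h on custom Agilent 4×180K protein-binding microarrays carrying double-stranded probes. Antibodies against each partner (one per run) detected binding, and z-scores were calculated against random background probes after regression normalization of scanned fluorescence.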

[2] = system: LXRa:RXRa (NR concentration 270 nM, RXRa partner concentration 90 nM)
In short: as §1

[3] = system: LXRa homodimer (NR concentration 270 nM)
In short: as §1

[4] = system: LXRb:RXRa (NR concentration 270 nM, RXRa partner concentration 90 nM)
In short: as §1

[5] = system: LXRb homodimer (NR concentration 270 nM)
In short: as §1

[6] = system: PPARa:RXRa (NR concentration 270 nM, RXRa partner concentration 90 nM)
In short: as §1

[7] = system: PPARg:RXRa (NR concentration 180 nM, RXRa partner concentration 90 nM)
In short: as §1

[8] = system: PPARg:RXRa 270nM:90nM, anti-RXR (NR concentration 270 nM, RXRa partner concentration 90 nM)
In short: as §1

[9] = system: PPARg:RXRa 30nM:10nM, anti-RXR (NR concentration 30 nM, RXRa partner concentration 10 nM)
In short: as §1

[10] = system: PPARg:RXRa 90nM:30nM, anti-RXR (NR concentration 90 nM, RXRa partner concentration 30 nM)
In short: as §1

[11] = system: PPARg:RXRa DBDmut IVT, anti-RXR (DBD mutation: RXRa K156A/R161A, NR concentration 270 nM, RXRa partner concentration 90 nM)
In short: as §1

[12] = system: PPARg:RXRa IVT, anti-PPARg (NR concentration 270 nM, RXRa partner concentration 90 nM)
In short: as §1

[13] = system: PPARg DBDmut:RXRa IVT, anti-PPARg (DBD mutation: PPARg1 K132A/R137A, NR concentration 270 nM, RXRa partner concentration 90 nM)
In short: as §1

[14] = system: PPARg DBDmut IVT, anti-PPARg (DBD mutation: PPARg1 K132A/R137A, NR concentration 270 nM)
In short: as §1

[15] = system: PPARg homodimer (NR concentration 180 nM)
In short: as §1

[16] = system: PXR:RXRa (NR concentration 270 nM, RXRa partner concentration 90 nM)
In short: as §1

[17] = system: PXR homodimer (NR concentration 270 nM)
In short: as §1

[18] = system: RARa:RXR (NR concentration 270 nM, RXRa partner concentration 90 nM)
In short: as §1

[19] = system: RARa homodimer (NR concentration 270 nM)
In short: as §1

[20] = system: RARb:RXRa (NR concentration 270 nM, RXRa partner concentration 90 nM)
In short: as §1

Row | Sequence | PBM binding z-score [1] | PBM binding z-score [2] | PBM binding z-score [3] | PBM binding z-score [4] | PBM binding z-score [5] | PBM binding z-score [6] | PBM binding z-score [7] | PBM binding z-score [8] | PBM binding z-score [9] | PBM binding z-score [10] | PBM binding z-score [11] | PBM binding z-score [12] | PBM binding z-score [13] | PBM binding z-score [14] | PBM binding z-score [15] | PBM binding z-score [16] | PBM binding z-score [17] | PBM binding z-score [18] | PBM binding z-score [19] | PBM binding z-score [20]
1 | CAAACTAGGTCACGAAAGGCCAAAGTCGAATGAC | 5.15 | 6.02 | 1.03 | 4.03 | 0.629 | 5.58 | 9.27 | 7.42 | 5.71 | 7.41 | 8.35 | 9.09 | 5.28 | 3.96 | 2.99 | 4.77 | 0.402 | 3.68 | 0.983 | 4.56
2 | TAGCCTAGGTCATGCGGGCCAGTATTGTGTCGGC | 3.83 | 2.94 | 0.0608 | 1.71 | -0.269 | 3.48 | 1.84 | 2.13 | 0.0531 | 1.17 | 1.92 | 3.17 | -0.152 | -1.19 | 0.001 | 1.34 | -0.847 | 1.82 | -1.27 | 3.69
3 | AGAATGAGGTTATACTTAGATCAGGGAAGAAAGT | 1.79 | 1.76 | 0.275 | 1.58 | 0.388 | 2.68 | 1.83 | 1.44 | 0.605 | 1.17 | 2.72 | 2.03 | 1.21 | 1 | 1.21 | 1.02 | 0.666 | 1.38 | 1.18 | 1.3
4 | CGTCAAAATTCAAGGTAACGTAACAGAAAGCAGC | 0.068 | -0.273 | 0.242 | 0.13 | 0.187 | 0.331 | 0.678 | 0.108 | 0.0221 | 0.028 | 0.000306 | 0.704 | 0.815 | 0.761 | 0.474 | -0.0296 | 0.268 | 0.363 | 0.932 | 0.208
5 | TCATATAGGTAAACAGGCGAAAGTCCGTAAGTTA | 0.58 | 0.715 | 0.0889 | 0.816 | -0.0877 | 1.56 | 1.45 | 2.91 | 3.94 | 3.3 | 4.24 | 2.83 | 0.751 | 0.916 | 1.19 | 0.767 | 0.508 | 1.04 | 0.681 | 0.356
6 | ATCGTAAGGTCGACGAGGTGAGTATACACCGTTT | 3.07 | 1.79 | -0.0992 | 1.66 | 0.155 | 3.03 | 1.36 | 1.25 | 0.685 | 0.918 | 0.226 | 1.61 | 0.856 | 0.0648 | 0.926 | 2.17 | 0.476 | 2.39 | 0.139 | 3.08
7 | CCTACTGGGCCAAGATCATTGATCAGTCAAAGCA | -0.667 | -0.791 | -0.405 | -0.59 | -1.07 | 0.131 | 0.378 | 0.483 | -0.171 | 0.221 | 3.49 | 2.81 | -0.235 | -0.518 | -0.385 | -0.498 | -0.795 | -0.319 | -0.424 | -0.341
8 | TCGAGTAGGTTAGTCGAGGCATTCAGCCAACATA | 0.165 | -0.288 | -0.432 | -0.531 | -1.3 | 0.172 | -0.115 | 0.522 | 0.735 | 0.72 | 1.97 | 1.28 | -0.938 | -0.136 | 0.168 | -0.24 | -0.481 | 0.0963 | -0.326 | -0.133
9 | CCTACTGGGCCAAAAAGGTCATAGATGCCGATAA | 3.54 | 4.14 | 2.44 | 4.1 | -0.00458 | 5.14 | 3.89 | 4.29 | 1.84 | 3.55 | 3.18 | 4.3 | 0.551 | -0.44 | 3.27 | 4.51 | 1.73 | 5.33 | 1.49 | 3.98
10 | ATCGAAAGGTCGAGGTGAGTATAGAGAAAGGGAA | 4.21 | 3.57 | 0.072 | 2.77 | 0.504 | 4.79 | 3.78 | 3.66 | 1.28 | 2.62 | 0.752 | 2.38 | 0.636 | 0.688 | 1.8 | 2.49 | 0.362 | 3.37 | 0.75 | 4.18
11 | GCGACGGGGGCATCAGCAGGTTACCATAACTTAA | 2.95 | 3.18 | 0.557 | 5.21 | 8.02 | 4.19 | 2.48 | 3.35 | 1.55 | 2.59 | 1.76 | 4.14 | 7.32 | 9.29 | 1.83 | 3.29 | 0.826 | 3.42 | -0.447 | 3.16
12 | CCGACTGGGGCAGAAAGGTTACCGTACCATCCGG | 0.26 | 0.695 | -0.0357 | 1.01 | -1.05 | 2.4 | 1.54 | 2.95 | 0.724 | 2.38 | 1.72 | 2.39 | -1.2 | -1.01 | 0.541 | 1.02 | -0.429 | 1.79 | -0.282 | 1.84
13 | CAAACTAGTTCACAGAGGTCAAAGTCCGTGCGTA | 5.85 | 6.23 | 7.12 | 5.68 | 2.36 | 5.3 | 3.87 | 5.02 | 2.33 | 4.18 | 2.43 | 3.25 | 0.945 | 0.72 | 4.3 | 7.16 | 14.3 | 7.22 | 2.73 | 4.46
14 | CGAACTAGGTCATACAGGACAGTGAATACATTGA | 3.71 | 2.61 | 0.562 | 1.97 | 0.184 | 4.67 | 7.62 | 6.24 | 3.84 | 5.74 | 8.15 | 8.47 | 4.73 | 2 | 1.93 | 1.48 | 0.551 | 2 | 0.758 | 3.5
